Source: PubChem
Rows were chosen to be rich in hits. Some 9.3% of all compounds tested hit in one or more screens of this group.
HCMV antiviral: blocks human cytomegalovirus replication. HFF cells, HCMV-luciferase reporter, 72 h; hits give low values. activity change, negative = inhibition, % at 57.5 µM. 410,000 compounds, 4.5% hits. AID 1259415; in the data active = activity change below about -60%; inconclusive = no clear call, values can overlap the other calls; inactive = above about -39%
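Cell-based, HFFs, 1000 cells/well, 16 h 37C; cpds in DMSO + HCMV-luc, MOI 1 PFU/cell; 72 h 37C; OneGlo luminescence after 5 min RT; norm. to buffer vs Salinomycin 10uM.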
HCV inh: blocks hepatitis C virus | Huh7.5.1 HCVcc-Cre infection, luciferase reporter, 44 h | Potency, µM (series often up to 41.8 µM), for the others: top-dose activity change, negative = inhibition, usual class: inhibitors | 340,000 compounds, 3.4% hits; also: potency is read from the fitted curve at half-maximal effect
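Infectious HCVcc-Cre (~0.5 moi) was added to cells just after compound, with cells seeded 4 h earlier at 1,000 per well. Luciferase activity after 44 h culture reported infection; substrate was incubated 15 min at room temperature before reading.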
Vaccinia mCherry: inhibitors of vaccinia virus infection (mCherry reporter signal); Vaccinia virus mCherry reporter infection, fluorescence; Potency, µM (highest dose often 36.5 µM), for the others: top-dose activity change, negative = inhibition, most hits filed as inhibitors; 310,000 compounds, 0.63% hits; calls by dose curve; tested in A549 cells; also: potency is read from the fitted curve at half-maximal effect; nearly all actives have a fitted effect of over 35% in size
VACV Venus inh: inhibitors of vaccinia virus (Venus reporter). Vaccinia virus Venus reporter expression, fluorescence. Potency, µM (top dose mostly 36.5 µM), without a hit: at the highest dose activity change, negative = inhibition, actives largely listed as inhibitors. 330,000 compounds, 0.46% hits. AID 720580; calls by dose curve; tested in A549 cells; also: potency is read from the fitted curve at half-maximal effect; nearly all actives have a fitted effect of over 30% in size
FMDV inh: foot and mouth disease virus antiviral activity | FMDV antiviral cell-based qHTS | Potency, µM (series often up to 57.9 µM), for inactives: top-dose activity change, negative = inhibition, actives largely listed as inhibitors | 410,000 compounds, 1.2% hits; calls by dose curve; tested in HEK293T cells; also: read-out not given here; potency is read from the fitted curve at half-maximal effect; nearly all actives have a fitted effect of over 45% in size
Sm TGR inh: inhibitors of Schistosoma mansoni thioredoxin glutathione reductase. purified TGR, DTNB reduction, TNB absorbance 405 nm. Potency, µM (series often up to 114 µM), inactives show top-dose activity change, negative = inhibition, usual class: inhibitors. 360,000 compounds, 3% hits; also: potency is read from the fitted curve at half-maximal effect; nearly all actives have a fitted effect of over 60% in size
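TGR 20 nM + NADPH 100 uM (dispensed conc.), cpd preinc 15 min RT; start with NADPH (500 uM addition) then DTNB (15 mM addition). Kinetic TNB absorbance, 405 nm filter. Four-parameter Hill fit across titration.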
Starred values were filed as active, the others as inactive; [ ] = dose if it differs, or a comment. Unless noted, calls follow the shape of the dose curve; as a rule, active = well fitted curve in the direction sought with a large enough effect; inconclusive = small, poorly fitted or top-dose-only effect, or another doubt; inactive = no such curve, though single readings can be large; an effect the other way counts as inactive or inconclusive. % is scaled to controls: 0 for no effect and ±100 for the full control effect.

How did COc1cccc(NS(=O)(=O)c2ccc3[nH]cc(C(=O)N4CCCCCC4)c(=O)c3c2)c1 do in these assays?
HCMV antiviral: -17.1; Vaccinia mCherry: -17.2%; VACV Venus inh: -9.6%; FMDV inh: -0.4%; Sm TGR inh: 7.1%

Results for Cc1cc(=O)oc2cc(OCCc3ccccc3)ccc12 ?
HCMV antiviral: 20.3; HCV inh: inconclusive; Vaccinia mCherry: inconclusive; VACV Venus inh: 2.0%; FMDV inh: 28.3%; Sm TGR inh: -9.2%

What do the screens show for `CCC(C)NCCOCCOc1ccc(Cl)c(C)c1C` (configuration not stated)?
HCMV antiviral: -82.6*; HCV inh: 10µM*; Vaccinia mCherry: -13.4%; VACV Venus inh: inconclusive; FMDV inh: inconclusive; Sm TGR inh: -9.4%

Results for C#CCNc1ccncc1S(=O)(=O)NC(=O)NC(C)C ?
HCMV antiviral: -1.1; HCV inh: 12.8%; VACV Venus inh: 3.6%; FMDV inh: -11.8%; Sm TGR inh: 22.4µM*

Results for COc1cc(NC(=O)Cc2ccccc2OC)cc(OC)c1 ?
HCMV antiviral: 34.5; HCV inh: 12.3%; FMDV inh: 8.5%; Sm TGR inh: 6.0%

What do the screens show for `CCCCCCCCCCCCCCCC[N+](C)(C)Cc1ccc(F)cc1`?
HCMV antiviral: -89.3*; HCV inh: 15.2%; Vaccinia mCherry: -24.0%; VACV Venus inh: inconclusive; FMDV inh: -8.6%

Results for CSc1ccccc1NC(=O)COc1ccccc1C ?
HCMV antiviral: -26.4; HCV inh: -16.2%; FMDV inh: 33.2%; Sm TGR inh: 34.8%

What do the screens show for `Cc1ccc(CNCc2cc3c(C(C)(C)C)nn(-c4ccccc4)c3[nH]c2=O)cc1`?
HCMV antiviral: inconclusive; HCV inh: 10µM*; Vaccinia mCherry: -11.4%; VACV Venus inh: -20.5%; Sm TGR inh: -29.1%

What do the screens show for `COc1cc(/C=N/NC(=O)Nc2cccc3nsnc23)cc(OC)c1OC`?
HCMV antiviral: -4.2; HCV inh: inconclusive; VACV Venus inh: -8.2%; FMDV inh: inconclusive; Sm TGR inh: -7.0%

Results for O=S1(=O)CCC(NC(=S)SCCOc2ccccc2)C1 (configuration not stated) ?
HCMV antiviral: -69.5*; HCV inh: inconclusive; FMDV inh: 14.1µM*; Sm TGR inh: inconclusive

What do the screens show for `COc1cc([C@@H]2Oc3cc(C4Oc5cc(O)cc(O)c5C(=O)[C@H]4O)ccc3O[C@H]2CO)ccc1O` (some centres not stated)?
HCV inh: inconclusive; Vaccinia mCherry: inactive; VACV Venus inh: -10.2%; FMDV inh: -20.6%; Sm TGR inh: 44.7µM*

How did CC(=O)C1=NOC2C(=O)N(c3ccccc3)C(=O)C12 (configuration not stated) do in these assays?
HCMV antiviral: 20.3; HCV inh: 2.3%; Vaccinia mCherry: inactive; VACV Venus inh: -9.2%; FMDV inh: 1.2%; Sm TGR inh: 11.2µM*

How did COc1ccccc1-n1cnc2c(c1=O)c1nc3ccccc3nc1n2-c1ccc(C)c(C)c1 do in these assays?
HCMV antiviral: inconclusive; HCV inh: 7.94µM*; Vaccinia mCherry: inconclusive; VACV Venus inh: inconclusive; FMDV inh: -26.7%; Sm TGR inh: -5.7%

What do the screens show for `CC(=C/c1ccccc1)/C=N/Nc1nc(N2CCCCC2)nc(N2CCCCC2)n1`?
HCMV antiviral: -18.8; HCV inh: 3.1%; Vaccinia mCherry: -9.5%; VACV Venus inh: -1.0%; FMDV inh: -7.3%; Sm TGR inh: -8.2%

Results for O=C(Nc1nc(-c2ccccn2)cs1)c1ccc(S(=O)(=O)N2CCCCC2)cc1 ?
Sm TGR inh: -15.6%

What do the screens show for `O=C(O)c1cccc(Nc2ccc3nonc3c2[N+](=O)[O-])c1`?
HCMV antiviral: -2.9; HCV inh: 13.1%; FMDV inh: -10.9%; Sm TGR inh: inconclusive

Results for CCc1ccc(N2C(=O)NC(=O)/C(=C/c3ccsc3)C2=O)cc1 ?
Sm TGR inh: -17.6%

Results for CCOC(=O)c1cc2c(=O)n3ccccc3nc2n(Cc2ccco2)c1=NC(=O)c1ccc(Br)cc1 ?
HCMV antiviral: -12.6; Vaccinia mCherry: -4.7%[7.34 µM]; VACV Venus inh: -9.7%[7.34 µM]; FMDV inh: -9.7%; Sm TGR inh: inconclusive

How did Cc1c(NS(=O)(=O)c2cccc([N+](=O)[O-])c2)c(=O)n(-c2ccccc2)n1C do in these assays?
HCMV antiviral: inconclusive; HCV inh: 14.6%; Vaccinia mCherry: -14.9%; VACV Venus inh: -11.1%; FMDV inh: -9.7%; Sm TGR inh: 28.2µM*

Results for O=C(Nc1ccc(OC(=O)N2CCCCC2)cc1)N1CCOCC1 ?
HCMV antiviral: active; HCV inh: -12.9%; Vaccinia mCherry: -21.3%; VACV Venus inh: -4.4%; FMDV inh: inconclusive; Sm TGR inh: -4.4%

What do the screens show for `O=C(NCc1ccco1)/C(=C\c1cccs1)NC(=O)c1ccccc1`?
HCMV antiviral: -3.4; HCV inh: 0.0%; FMDV inh: 9.0%; Sm TGR inh: -8.0%

Results for NC(=O)C1CCN(CC(=O)Nc2nccs2)CC1 ?
HCMV antiviral: 10.1; HCV inh: 29.9%; Vaccinia mCherry: -11.2%; VACV Venus inh: 10.1%; FMDV inh: 1.2%; Sm TGR inh: 0.8%

How did Cc1cc(N/C=C/C(=O)c2ccccc2)ccc1Br do in these assays?
HCMV antiviral: 170.8; HCV inh: -2.7%; FMDV inh: -4.7%; Sm TGR inh: -5.6%

Results for CCOC(=O)c1ccc(NS(=O)(=O)c2c(N)n(C)c(=O)n(C)c2=O)cc1 ?
HCMV antiviral: inconclusive; HCV inh: 10µM*; Vaccinia mCherry: -8.2%; VACV Venus inh: inconclusive; FMDV inh: 0.0%

Results for Cc1ccc(CCNC(=O)c2cc(S(=O)(=O)N3CCOCC3)cn2C)cc1 ?
HCMV antiviral: -17.3; HCV inh: -16.5%; Vaccinia mCherry: inactive; VACV Venus inh: -16.6%; FMDV inh: -0.9%; Sm TGR inh: -2.2%

What do the screens show for `COC(=O)C1=C(C)N(c2ccc(C)c(C)c2)/C(=C/c2ccco2)C1=O`?
HCV inh: inconclusive; Vaccinia mCherry: inactive; VACV Venus inh: 11.1%; FMDV inh: inconclusive; Sm TGR inh: 35.5µM*

How did CC(=O)Oc1ccccc1C(=O)Nc1ccccc1C(=O)N1CCCC1 do in these assays?
HCMV antiviral: 1.8; HCV inh: 11.7%; FMDV inh: 4.5%; Sm TGR inh: -13.1%

How did COc1cccc(COc2ccc3c(C)cc(=O)oc3c2)c1 do in these assays?
HCMV antiviral: 68.1; HCV inh: -41.9%; Vaccinia mCherry: -23.8%; VACV Venus inh: -13.4%; FMDV inh: 28.4%; Sm TGR inh: 2.6%
